In PubChem BioAssay (EPA / NIEHS):
Records with an inconclusive call do not appear. More than one record can exist for a structure, and the calls need not agree. Activity calls are given as the source filed them. Rule for the calls: active = hit-call score of the fitted dose curve at least 0.9, where 1 is the maximum; inconclusive = response in the unintended direction; inactive = score below 0.9.

Molecular target: Nuclear receptor subfamily 4 group A member 2 (Homo sapiens) (UniProt P43354)
Experiment: ATG_NURR1_TRANS: Attagene TRANS-FACTORIAL HepG2 Assay for human Nuclear Receptor Related Protein 1 (NURR1) (AID 2282985)
Details: HepG2 Attagene TRANS reporter, mRNA readout
Procedure: ATG_TRANS is a cell-based, multiplexed-readout assay that uses HepG2, a human liver cell line, with measurements taken at 24 hours after chemical dosing in a 24-well plate.ATG_NURR1_TRANS is one of 30 assay component(s) measured or calculated from the ATG_TRANS assay. It is designed to make measurements of mRNA induction, a form of inducible reporter, as detected with fluorescence intensity signals by Reverse transcription polymerase chain reaction (RT-PCR) and Capillary electrophoresis technology.Data from the assay component ATG_NURR1_TRANS was analyzed into 1 assay endpoint. This assay endpoint, ATG_NURR1_TRANS, was analyzed in the positive analysis fitting direction relative to DMSO as the negative control and baseline of activity. Using a type of inducible reporter, measures of mRNA for gain-of-signal activity can be used to understand the reporter gene at the transcription factor-level as they relate to the gene NR4A2. Furthermore, this assay endpoint can be referred to as a primary readout, because this assay has produced multiple assay endpoints where this one serves a reporter gene function. To generalize the intended target to other relatable targets, this assay endpoint is annotated to the nuclear receptor intended target family, where the subfamily is orphan.
Human liver HepG2 cells are transiently transfected with multiple reporter transcription units (MRTUs) in 6-well plates using FuGene 6 reagent (Roche; 3 ml FuGene/1 mg DNA). The MRTU constructs are regulated by a cis-regulating element (promoter). […] A major difference between the CIS and TRANS system is that in CIS activities of endogenous TFs are measured, whereas the TRANS assay evaluates changes in activities of exogenous, chimeric NR-Gal4 proteins. […] At the end of 24 hour incubation, total RNA was isolated using TriZol reagent (Invitrogen). The isolated RNA is then reverse-transcribed using oligo(dT) primer and Mo-MLV reverse transcriptase (Invitrogen) with DNAse I (Ambion) treatment for 30 min. The one-tenth of the produced cDNA was amplified by PCR using Taq DNA polymerase (Invitrogen) and two reporter sequence-specific primers. The PCR products were fluorescently labeled by primer extension with 6-arboxyfluorescein (6-FAM) 5'-labeled reporter sequence-specific primer (2 min at 95 C, 20 s at 68 C and 10 min at 72 C) and these products were digested with 5U of HpaI (New England Biolabs) for 2h at 37 C. The fragments were purified using Qiaquick PCR columns (Qiagen), analyzed on an ABI 3130xL genetic analyzer (Applied Biosystems) with peak positions identified by using a set of X-rhodamine (ROX)-labeled MapMarker1000 molecular weight standards (BioVentures). The raw capillary electrophoresis data was processed using Attagraph software (Attagene).

Chain of Nuclear receptor subfamily 4 group A member 2 (Homo sapiens) (P43354 whole entry, looked up): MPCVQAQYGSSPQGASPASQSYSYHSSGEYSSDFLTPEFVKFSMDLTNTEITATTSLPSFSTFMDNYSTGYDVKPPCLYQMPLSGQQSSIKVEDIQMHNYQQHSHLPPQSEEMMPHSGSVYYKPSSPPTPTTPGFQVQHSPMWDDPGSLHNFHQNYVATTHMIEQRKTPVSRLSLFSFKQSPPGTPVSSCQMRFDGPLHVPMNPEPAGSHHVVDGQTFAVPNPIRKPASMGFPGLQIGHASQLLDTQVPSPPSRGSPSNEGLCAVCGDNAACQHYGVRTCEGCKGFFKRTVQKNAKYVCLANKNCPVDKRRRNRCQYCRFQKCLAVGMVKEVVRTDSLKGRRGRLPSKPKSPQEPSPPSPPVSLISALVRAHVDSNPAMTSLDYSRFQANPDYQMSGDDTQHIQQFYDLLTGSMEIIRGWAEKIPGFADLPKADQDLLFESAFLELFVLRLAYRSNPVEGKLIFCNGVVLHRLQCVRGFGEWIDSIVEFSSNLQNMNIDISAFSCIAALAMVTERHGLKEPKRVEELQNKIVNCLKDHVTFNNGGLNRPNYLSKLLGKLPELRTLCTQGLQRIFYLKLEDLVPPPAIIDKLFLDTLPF

| Compound | outcome | AC50 |
| --- | --- | --- |
| COC(=O)c1cccc(C)c1S(=O)(=O)NC(=O)Nc1nc(OCC(F)(F)F)nc(N(C)C)n1 | inactive | – |
| CCC(O)=C1C(=O)CC(C(=O)O)CC1=O (stereo not given) | inactive | – |
| CC(C)(c1ccc(O)cc1)c1ccc(O)cc1 | inactive | 44 µM (active) |
| O=C(c1ccc(O)cc1O)c1ccc(O)cc1O | inactive | – |
| CC(=O)[C@H]1CC[C@H]2[C@@H]3CCC4=CC(=O)CC[C@]4(C)[C@H]3CC[C@]12C | inactive | – |
| CCCOC(=O)NCCCN(C)C | inactive | – |
| N#CSCSc1nc2ccccc2s1 | inactive | 11.6 µM (active) |
| N[C@@H](Cc1cc(I)c(Oc2ccc(O)c(I)c2)c(I)c1)C(=O)O | inactive | 25.8 µM (active) |
| CCCCCOC(=O)COc1cc(N2C(=O)C3=C(CCCC3)C2=O)c(F)cc1Cl | inactive | – |
| CCCCOCCOCCOCc1cc2c(cc1CCC)OCO2 | inactive | – |
| CCCCCCC(C)OC(=O)COc1nc(F)c(Cl)c(N)c1Cl (stereo not given) | inactive | – |
| C[C@]12C[C@H](O)[C@H]3[C@@H](CCC4=CC(=O)CC[C@@]43C)[C@@H]1CC[C@@H]2C(=O)CO | inactive | – |
| C[C@]12CC[C@@H]3c4ccc(O)cc4C[C@@H](CCCCCCCCCS(=O)CCCC(F)(F)C(F)(F)F)[C@H]3[C@@H]1CC[C@@H]2O (stereo not given in full) | inactive | – |
| CCC(C)OC(=O)N1CCCCC1CCO (stereo not given) | inactive | – |
| CSC(=O)c1cccc2nnsc12 | inactive | – |
| c1ccc2[nH]c(-c3cscn3)nc2c1 | inactive | – |
| CCOC(=O)C(C)Oc1ccc(Oc2nc3ccc(Cl)cc3o2)cc1 (stereo not given) | inactive | – |
| COC(=O)c1ccccc1S(=O)(=O)NC(=O)Nc1nc(OC(F)F)cc(OC(F)F)n1 | inactive | – |

| Compound | outcome | AC50 |
| --- | --- | --- |
| CCOC(=O)NCCOc1ccc(Oc2ccccc2)cc1 | inactive | – |
| CCCCC(CC)CN1C(=O)C2C3C=CC(C3)C2C1=O (stereo not given) | inactive | – |
| Cc1nn(C)c(Oc2ccccc2)c1C=NOCc1ccc(C(=O)OC(C)(C)C)cc1 | inactive | – |
| CCSC(=O)N(CC(C)C)CC(C)C | inactive | – |
| CC(C)CCCCCCc1ccc(O)cc1 | inactive | 11.1 µM (active) |
| CC(=O)S[C@@H]1CC2=CC(=O)CC[C@]2(C)[C@H]2CC[C@@]3(C)[C@@H](CC[C@@]34CCC(=O)O4)[C@H]12 | inactive | – |
| CCCOC(=O)c1ccc(C(=O)OCCC)nc1 | inactive | – |
| CCOC(=O)C(C)Oc1ccc(Oc2cnc3cc(Cl)ccc3n2)cc1 (stereo not given) | inactive | – |
| O=C(O)c1ccccc1 | inactive | – |
| CCCCOC(=O)[C@@H](C)Oc1ccc(Oc2ccc(C(F)(F)F)cn2)cc1 | inactive | – |
| OB(O)O | inactive | – |
| COC(=O)c1ccccc1C(=O)O | inactive | – |
| COc1c(Cl)ccc(Cl)c1C(=O)O | – | 59.2 µM (active) |
| COc1nc(C)nc(NC(=O)NS(=O)(=O)c2ccccc2OCCCl)n1 | inactive | – |
| CCCCOC(=O)C(C)Oc1ccc(Oc2ccc(C(F)(F)F)cn2)cc1 (stereo not given) | inactive | – |
| CCOC(=O)c1ccc(O)cc1 | inactive | – |
| C#C[C@]1(O)CC[C@H]2[C@@H]3CCC4=CC(=O)CC[C@@H]4[C@H]3CC[C@@]21CC | inactive | – |
| CCN(Cc1c(F)cccc1Cl)c1c([N+](=O)[O-])cc(C(F)(F)F)cc1[N+](=O)[O-] | inactive | – |
